# Laboratory results: the supplement of paper PMC3414501
# Counter-ions that a name gives are not always drawn. Values without a mark were called inactive.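 The calls were made as follows: active = score above 5; some higher scores were not called.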
# Tested on: S. cerevisiae SK1 pCDA2-eGFP (USY613), sporulating
# Experiment: CDA2-GFP sporulation assay sensitivity score (z-score vs DMSO controls); higher = stronger inhibition of sporulation, active = hit call of the paper
row,SMILES,CDA2-GFP sporulation assay sensitivity score
1,"Cc1c(C(=O)NN2CCCCC2)nn(-c2ccc(Cl)cc2Cl)c1-c1ccc(I)cc1 (stock concentration (mM, diluted 1:100): 10)",-0.97
2,"CCN1CCN(c2cc3c(cc2F)c(=O)c(C(=O)O)cn3C2CC2)CC1 [Enrofloxacin] (stock concentration (mM, diluted 1:100): 10)",2.66
3,"CN(C)CC/C=C1/c2ccccc2COc2ccc(CC(=O)O)cc21 [Olopatadine hydrochloride] (stock concentration (mM, diluted 1:100): 12.7)",1.08
4,"CC(C)OC(=O)CCC/C=C\C[C@@H]1[C@@H](CC[C@@H](O)CCc2ccccc2)[C@H](O)C[C@@H]1O [Latanoprost] (stock concentration (mM, diluted 1:100): 10.3)",8.85 (active)
5,"Nc1c2c(nc3c1CCC3)CCCC2 [Amiridine] (stock concentration (mM, diluted 1:100): 10)",2.39
6,"C[C@@H]1C[C@H]2[C@@H]3CCC4=CC(=O)C=C[C@]4(C)[C@@]3(F)[C@@H](O)C[C@]2(C)[C@H]1C(=O)CO [Desoximetasone] (stock concentration (mM, diluted 1:100): 10)",0.62
7,"Nc1ccc2cn[nH]c2c1 [6-Aminoindazole] (stock concentration (mM, diluted 1:100): 10)",2.67
8,"CCOc1cc(CC(=O)N[C@@H](CC(C)C)c2ccccc2N2CCCCC2)ccc1C(=O)O [Repaglinide] (stock concentration (mM, diluted 1:100): 10)",2
9,"CC(CCCCC(=O)Nc1ccc(C(F)(F)F)cc1)NCCc1cnc[nH]1 (stereo not drawn) (stock concentration (mM, diluted 1:100): 10)",2.58
10,"CCc1oc2ccccc2c1C(=O)c1cc(Br)c(O)c(Br)c1 [Benzbromarone] (stock concentration (mM, diluted 1:100): 10)",13.7 (active)
11,"NC1CCN(c2cccc(Cl)n2)CC1 (stock concentration (mM, diluted 1:100): 10)",13.8 (active)
12,"CN(C)CC[C@@H](c1ccc(Br)cc1)c1ccccn1 [Dexbrompheniramine maleate] (stock concentration (mM, diluted 1:100): 7.3)",-1.63
13,"O=C(CCCN1CCC(O)(c2ccc(Cl)cc2)CC1)c1ccc(F)cc1 [Haloperidol] (stock concentration (mM, diluted 1:100): 10)",8.19 (active)
14,"Cc1nc2ccccn2c(=O)c1CCN1CCC(C(=O)c2ccc(F)cc2)CC1 [Pirenperone] (stock concentration (mM, diluted 1:100): 10)",13.6 (active)
15,"Nc1nnc(-c2cccc(Cl)c2Cl)c(N)n1 [Lamotrigine] (stock concentration (mM, diluted 1:100): 10.3)",0.64
16,"COc1cc2nc(N3CCN(C(=O)c4ccco4)CC3)nc(N)c2cc1OC [Prazosin] (stock concentration (mM, diluted 1:100): 10)",1.07
17,"O=C1[C@H](CC[C@H](O)c2ccc(F)cc2)[C@@H](c2ccc(O)cc2)N1c1ccc(F)cc1 [Ezetimibe] (stock concentration (mM, diluted 1:100): 10)",-0.54
18,"CC(C)c1ccc2c(c1)c(SC(C)(C)C)c(CC(C)(C)C(=O)O)n2Cc1ccc(Cl)cc1 [Tocris-1311] (stock concentration (mM, diluted 1:100): 10)",11.2 (active)
19,"COC(=O)C1=C(C)NC(C)=C(C(=O)OC2CCCN(Cc3ccccc3)C2)C1c1cccc([N+](=O)[O-])c1 (stereo not drawn) [Benidipine hydrochloride] (stock concentration (mM, diluted 1:100): 6)",4.32
20,"CCOC(=O)c1ncn2c1CN(C)C(=O)c1cc(F)ccc1-2 [Flumazenil] (stock concentration (mM, diluted 1:100): 10)",1.01
21,"CCC(=O)NS(=O)(=O)c1ccc(-c2c(-c3ccccc3)noc2C)cc1 [Parecoxib] (stock concentration (mM, diluted 1:100): 9.8)",5.02
22,"CCn1cc(C(=O)O)c(=O)c2cc(F)c(N3CCN(C)CC3)cc21 [Pefloxacin mesylate] (stock concentration (mM, diluted 1:100): 7.9)",-0.85
23,"O=C1Nc2ccc(Cl)cc2[C@@](C#CC2CC2)(C(F)(F)F)O1 [Efavirenz] (stock concentration (mM, diluted 1:100): 10.1)",-2.28
24,"CCCCc1oc2ccccc2c1C(=O)c1cc(I)c(OCCN(CC)CC)c(I)c1 [Amiodarone hydrochloride] (stock concentration (mM, diluted 1:100): 9.5)",7.12
25,"COc1ccc2[nH]c([S+]([O-])Cc3ncc(C)c(OC)c3C)nc2c1 (stereo not drawn) [Omeprazole] (stock concentration (mM, diluted 1:100): 10)",6.11
26,"O=C(O[C@@H]1C[C@@H]2C[C@H]3C[C@H](C1)N2CC3=O)c1c[nH]c2ccccc12 [Dolasetron mesylate] (stock concentration (mM, diluted 1:100): 10.4)",-1
27,"CN1CCN(C2=Nc3cc(F)ccc3Cc3ccccc32)CC1 [Fluperlapine] (stock concentration (mM, diluted 1:100): 10)",17.9 (active)
28,"CN[C@H]1CC[C@@H](c2ccc(Cl)c(Cl)c2)c2ccccc21 [Sertraline] (stock concentration (mM, diluted 1:100): 9)",-0.26
